Results reported in the supplement of paper PMC12669032.

Legend:
Roseburia intestinalis = experiment: growth AUC relative to DMSO control (median of replicates) (fraction); higher = more growth (less inhibition), active = hit call of the paper; details: 20 µM; 24 h
Procedure, shortened: (§1)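 Gut bacterial monocultures in mGAM were treated with 20 µM compound (1% DMSO) and grown anaerobically at 37 °C in round-bottom 96-well plates from OD600 0.05. OD600 was read hourly for 24 h, with the minimum OD set to 0. Area under the growth curve was normalised to the plate median of solvent-only wells, or to row and column medians on the industrial chemical plate. Each value is the median of three biological replicates, each grown on a separate day.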

Streptococcus salivarius = experiment: as above; details: 20 µM; 24 h
Procedure, shortened: as §1

Compound | growth AUC (Roseburia intestinalis) | growth AUC (Streptococcus salivarius)
O=C(NC(=O)c1ccccc1Cl)Nc1ccc(OC(F)(F)F)cc1 | 0.918 (inactive) | 0.951 (inactive)
CNC(=O)O/N=C(\C)SC | 0.994 (inactive) | 0.973 (inactive)
O=C(NC(=O)c1c(F)cccc1F)Nc1ccc(Oc2ccc(C(F)(F)F)cc2Cl)cc1F | 1.1 (inactive) | 0.985 (inactive)
Clc1ccccc1-c1nnc(-c2ccccc2Cl)nn1 | 1.1 (inactive) | 0.984 (inactive)
Fc1ccc(C2(Cn3cncn3)OC2c2ccccc2Cl)cc1 (centres undefined) | 1.03 (inactive) | 0.966 (inactive)
COC(=O)Nc1nc2ccccc2[nH]1 | 1 (inactive) | 0.971 (inactive)
CCCCOC(=O)N(C)SN(C)C(=O)Oc1cccc2c1OC(C)(C)C2 | 0.992 (inactive) | 1.02 (inactive)
